Measured values taken from PubChem BioAssay (NCI).
Compounds without any hit were thinned out: in the full panel of roughly 83,000, 20% have a hit.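 Treatment: one concentration, 48 hours, 96-well format. Scoring: percent growth, with anything below 10 considered active.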 Unmarked numbers belong to inactive results. The source made the active and inactive calls.

Key:
Test in all cases: NCI-60 one-dose screen, 48 h (100 = growth as untreated, 0 = no growth, -100 = all killed)
Conditions in all cases: 10 µM unless noted
[1] = test system: HCT-15 colon
[2] = test system: HT29 colon
[3] = test system: SNB-75 CNS
[4] = test system: U251 CNS
[5] = test system: PC-3 prostate
[6] = test system: SK-MEL-5 melanoma
[7] = test system: UACC-62 melanoma
[8] = test system: LOX IMVI melanoma
[9] = test system: SK-MEL-28 melanoma
[10] = test system: SNB-19 CNS

SMILES | growth [1] | growth [2] | growth [3] | growth [4] | growth [5] | growth [6] | growth [7] | growth [8] | growth [9] | growth [10] [%]
c1ccc(-c2n(Cc3ccc4ccccc4c3)c3c4ccccc4c4ccccc4c3[n+]2Cc2ccc3ccccc3c2)cc1 | -76.7% (active) | -67.2% (active) | -54.3% (active) | -78.7% (active) | -78.6% (active) | -98.5% (active) | -87.6% (active) | -86.2% (active) | -87.3% (active) | 
CN(C)c1ccc(/C=N/Nc2nc(N/N=C/c3ccc(N(C)C)cc3)nc(N3CCOCC3)n2)cc1 | 22.4% | 102% | 87.4% | 44.3% | 87.7% | 100% | 97.8% | 87.7% | 106% | 
COc1ccc(NC(=O)[C@H](C)N)cc1C(=O)Nc1cccc(-c2cc(=O)c3c(OC)c(OC)c(OC)cc3o2)c1 | 49.6% | 69.8% | 84.5% | 56.3% | 71.6% | 57.9% | 63.5% | 49.8% | 88.2% | 
CSc1nccc(-c2c(-c3ccc(F)c(OCc4ccc(F)cc4)c3)nc3sccn23)n1 | 64.6% | 67.8% | 113% | 60.2% | 55.2% | 19.2% | 38% | 74% | 87.5% | 
COc1ccc([C@H]2[C@H](O)C(=O)N2c2cc(OC)c(OC)c(OC)c2)cc1Cl | 9.77% (active) | 1.45% (active) | 58.6% | 1.42% (active) | 12.6% | -12.5% (active) | 31% | 14.4% | 63.6% | 
Cc1ccc(-c2csc(N/N=C/c3nc4ccccc4n3C3CC3)n2)cc1 | 80.6% | 92.2% | 22% | 43.8% | 61.6% | 5.51% (active) | 95.1% |  | 103% | 
CN(C)C(=O)C1=NC(CO)C(=O)N(c2ccc(Cl)cc2)N1 (stereo unspecified) | 102% | 102% | 105% | 101% | 90.8% | 102% | 96.6% | 95.3% | 107% | 
CCOC(=O)C1=C(C)Nc2nnc(Nc3ccccc3)n2C1c1ccccc1 (stereo unspecified) | 58.1% | 79.4% | 70.5% | 45.4% | 73.5% | 89.9% | 75.3% | 59.2% | 89.9% | 
COc1cc(/C=C/C(=O)c2ccc(N3CCN(C)CC3)cc2)ccc1F | 36.4% | 46.5% | 58% | 76.2% | 61.5% | 95.6% | 88.6% | 17.8% | 98.3% | 
C(=C(\C1=NCCN1)n1cnc2ccccc21)/c1cccc2ccccc12 | 88.2% | 95% | 78.2% | 94.6% | 78.6% | 87.3% | 88.1% | 83.8% | 93.8% | 
C=CCn1c(SCC(=O)Nc2cccc(C(=O)/C=C/c3ccc(C)cc3)c2)nc2ccccc2c1=O | 62% | 72.7% | 78.4% | 72% | 72.5% | 97.2% | 76.7% | 73.8% | 95.3% | 
O=C(NNc1nc2cc(F)c(F)cc2n2cccc12)c1ccncn1 | 23.6% | 27.3% | -6.38% (active) | 17.9% | 33.2% | -19.4% (active) | 19% | 11.7% | 29.4% | 
Nc1nc(-c2cccc([N+](=O)[O-])c2)c(N=Nc2cccc(Cl)c2)s1 | 16.3% | 40.7% | 40.3% | 44.3% | 37.6% | 39.9% | 32.9% | 24.5% | 75.6% | 
COc1ccccc1N1CCN(C2=NN=C(c3cccc(Cl)c3)c3ccccc3C2)CC1 | 15.8% | -3.52% (active) | 19.7% | 20.7% | 23.5% | -6.03% (active) | 31.6% | 24.8% | 60.7% | 
CCOP(=O)(OCC)OC[C@]12CCC(C)(C)C[C@H]1C1=CC[C@@H]3[C@@]4(C)C/C(=C\c5cccnc5)[C@H](OP(=O)(OCC)OCC)C(C)(C)[C@@H]4CC[C@@]3(C)[C@]1(C)CC2 | 14.4% | 12% | 80.2% | 14.7% | 15.6% | -61.3% (active) | 25.5% | 22% | 34.5% | 
Cc1ccc(-c2nnc3sc(C4=Cc5ccccc5OC=C4)nn23)cc1 | 92.9% | 101% | 79.1% | 96.6% | 96.7% | 92.2% | 91.6% | 116% | 97.1% | 
O=C1c2c(c3c4cccnc4[nH]c3c3ccc4ccccc4c23)C(=O)N1CCN1CCCCC1 | 45.5% | 44.8% | 53.8% | 55.1% | 59.5% | 48.1% | 49.6% |  | 97% | 
C#CCOc1ccc(/C=N/Nc2nc(-c3cc(Cl)ccc3Cl)cs2)cc1 | 81.7% | 110% | 77.3% | 98.6% | 87.1% | 97.8% | 80.3% | 97.7% | 110% | 
COc1cc2c3c(n(CCCNC4CCC4)c(=O)c2cc1OC)-c1cc2c(cc1C3=O)OCO2 | -53% (active) | -64.1% (active) | -67% (active) | -88.9% (active) | -78.7% (active) | 76.8% | 59.1% | -72.8% (active) | 86.7% | 
COc1ccc(/C(C)=C(\c2ccc(Cl)cc2)c2ccc(OCCN)cc2)cc1 | 40.5% | 0.975% (active) | 88.9% | 61.9% | 78.9% | 96.7% | 98.5% | 0.915% (active) | 86.1% | 
CS(=O)(=O)c1ccc2c(c1)c1c(n2S(=O)(=O)c2ccc(Cl)cc2)CCCC1 | 24% | 5.37% (active) | -1.4% (active) | 25.6% | 30.7% | 26.7% | 15.5% | 36.5% | 64.2% | 
CCN1C/C(=N\S(=O)(=O)c2ccccc2)N(CC)C1=S | 101% | 108% | 91.3% | 97.4% | 110% | 102% | 95.2% | 99.3% | 104% | 
Cc1nn(-c2ccc(Br)cc2)c2nc(CCl)[nH]c(=O)c12 | 103% | 104% | 99.7% | 98.5% | 96.4% | 102% | 95.1% | -9.8% (active) | 103% | 
O=C(NCCCNc1cc(-c2cn(-c3ccccc3)nc2-c2cccc(O)c2)ccn1)Nc1cc(C(F)(F)F)cc(C(F)(F)F)c1 | 33.4% | 31.7% | 64.2% | 51.5% | 39.9% | 55.7% | 73% | 81.2% |  | 
Oc1ccc(CSc2nnc(-c3cnccn3)n2-c2ccccc2)c2cccnc12 | 19.3% | 79.5% |  | 20.4% | 30% | -22.6% (active) | 2.61% (active) |  |  | 19.7
O=C(Nc1cc(Cl)cc(Cl)c1)Nc1ccc2oc(=O)ccc2c1 | 8.08% (active) | 16.2% | 39.3% | 6.21% (active) | 1.84% (active) | 29.6% | 2.84% (active) | 14.8% | 9.09% (active) | 
O=C1c2c(c3c4cc(Br)ccc4[nH]c3c3ccc4ccccc4c23)C(=O)N1CCN1CCCCC1 | -60% (active) | 10.3% | 49.6% | -10.9% (active) | 65% | 68.3% | 59.5% |  |  | 
